High-throughput results: PubChem, several laboratories
BCLXL inh = Bcl-xL (human) inhibition. Q07817. GST-Bcl-xL / FITC-Bim BH3 peptide fluorescence polarization. inhibition, % at 10.9 µM. hit rate 0.7% among 320,000. AID 2129;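 active means inhibition above the mean of all tested compounds plus 3 SD, cutoff set per campaign, cut at about 30% in these data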;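 further: inhibitors lower millipolarization by displacing the labeled peptide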
Bim-Mcl-1 = human Bim-Mcl-1 interaction inhibition; hit rate 0.1% among 190,000; Bead-based flow cytometry, Bim peptide-Mcl-1 binding; inhibition, % at 10 µM; in the data active means inhibition above about 40%
Mcl1 Noxa PPI = Mcl-1/Noxa interaction inhibition; inhibition, % at 21.7 µM; Q07820; hit rate 1.5% among 220,000; TR-FRET Mcl-1/Noxa peptide binding, 2 h;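 active means compounds that cut the protein-peptide binding signal by more than 50% relative to plate controls in a single-dose test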;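 further: His-tagged Mcl-1 with rhodamine Noxa BH3 peptide and terbium anti-His antibody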
Mcl1 Bid PPI = disrupts binding of human Mcl-1 to Bid peptide | Q07820 | TR-FRET Mcl-1/Bid-Dy647 peptide binding, 1536-well | inhibition, % at 21.7 µM | hit rate 0.97% among 220,000 | AID 1021;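 active means compounds that cut the binding signal by more than half at the single screening dose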;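 further: His-tagged Mcl-1 with europium anti-His antibody binding Bid BH3 peptide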
GLD-1 RNA inh = GLD-1-TGE RNA interaction inhibition (C. elegans) | Q17339 | purified GLD-1 + fluorescein TGE RNA, fluorescence polarization | inhibition, % at 5.96 µM | hit rate 0.44% among 320,000 | AID 2280;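 active means percent inhibition above a per-plate cutoff, the plate mean of test compounds plus 3 SD, cut at about 30% in these data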
Target sequence (Q17339 whole entry, looked up): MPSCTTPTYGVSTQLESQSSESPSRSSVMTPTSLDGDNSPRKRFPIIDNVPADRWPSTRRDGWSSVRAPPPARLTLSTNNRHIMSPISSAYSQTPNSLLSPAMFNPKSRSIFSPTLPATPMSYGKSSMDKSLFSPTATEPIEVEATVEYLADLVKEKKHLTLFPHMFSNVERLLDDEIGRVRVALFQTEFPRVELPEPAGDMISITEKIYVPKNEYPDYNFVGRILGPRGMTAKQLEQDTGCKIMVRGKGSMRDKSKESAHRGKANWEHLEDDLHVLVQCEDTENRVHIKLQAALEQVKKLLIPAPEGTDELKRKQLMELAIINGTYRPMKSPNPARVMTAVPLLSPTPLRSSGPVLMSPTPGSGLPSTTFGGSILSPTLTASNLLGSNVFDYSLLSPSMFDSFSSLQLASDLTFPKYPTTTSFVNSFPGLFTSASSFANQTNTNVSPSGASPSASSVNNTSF
MCL1-BIM inh = MCL1-BIM-BH3 interaction inhibition (human); AID 2057; Q07820; inhibition, % at 10.9 µM; GST-MCL1 / FITC-Bim-BH3 fluorescence polarization; hit rate 0.68% among 320,000;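 active means inhibition above the mean inhibition of all tested compounds plus 3 SD, set per campaign, cut at about 40% in these data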;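 further: higher means more loss of mP so more displacement of Bim peptide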
Large screens that a line does not name were inactive. A selection: hits, their analogues and other compounds. The true share with any hit is near 2.3%.

O=C(COC(=O)c1cnccn1)Nc1ncc(C(F)(F)F)cc1Cl	none (no result: BCLXL inh, Bim-Mcl-1, Mcl1 Noxa PPI, Mcl1 Bid PPI, MCL1-BIM inh)
COc1ccc(NC(=O)Cn2nnc(-c3ccccc3NC(=O)c3ccco3)n2)cc1	Mcl1 Bid PPI 66.3
CC(C)[C@H](NC(=O)Cc1ccccc1)C(=O)OCc1cc(=O)n2c(n1)sc1ccccc12	Mcl1 Noxa PPI 76.2
O=C(Nc1ccc(F)c(F)c1)C1CCN(S(=O)(=O)c2cccc3nonc23)CC1	none (no result: Bim-Mcl-1, Mcl1 Noxa PPI, Mcl1 Bid PPI)
COc1ccccc1N1CCN(S(=O)(=O)CCNC(=O)C2CC2)CC1	none (no result: Bim-Mcl-1, Mcl1 Noxa PPI, Mcl1 Bid PPI)
O=C(N/N=C/c1cccc([N+](=O)[O-])c1)c1cccs1	Bim-Mcl-1 71
Cc1ccc(S(=O)(=O)N2CCCCC2)cc1NC(=O)Cn1c(=O)cnc2ccccc21	none
Cc1cccn2c(=O)c3cc(C(=O)NCc4ccco4)c(=N)n(CCc4ccccc4)c3nc12	BCLXL inh 32.5, Mcl1 Noxa PPI 80.3 (no result: Bim-Mcl-1)
C=CCn1c(SCC(=O)Nc2sc3c(c2C#N)CCC3)nnc1C1COc2ccccc2O1 (stereo not given)	Mcl1 Bid PPI 54.8
Cc1ccc(NC(=O)CC2S/C(=N/N=C/c3c[nH]c4ccccc34)NC2=O)cc1 (stereo not given)	Mcl1 Bid PPI 57
COc1cc(OC)cc(C(=O)NCC(=O)N2CCCCC2)c1	Mcl1 Bid PPI 63
O=C(CNC(=O)c1ccc(S(=O)(=O)N2CCCC2)cc1)N/N=C/c1ccc(Cl)cc1Cl	Bim-Mcl-1 98
CS(=O)(=O)Nc1ccc(C(=O)Nc2ccccc2-c2ccccc2)cc1	none (no result: Bim-Mcl-1, Mcl1 Noxa PPI, Mcl1 Bid PPI)
CCOC(=O)C1=C(C)N(c2ccc(C)cc2)C(=O)/C1=C\c1cccs1	Mcl1 Noxa PPI 52
CCc1[nH]nc(C(=O)NC2CCCc3c2cnn3-c2cc(C)cc(C)c2)c1C (stereo not given)	none (no result: Bim-Mcl-1, Mcl1 Noxa PPI, Mcl1 Bid PPI)
CCC(Oc1ccccc1OC)C(=O)Nc1ccc2c(c1)OCO2 (stereo not given)	none (no result: Bim-Mcl-1, Mcl1 Noxa PPI, Mcl1 Bid PPI)
COc1ccc(CCNC(=O)C2(C)CCC(=O)N2CCC(C)C)cc1OC (stereo not given)	Mcl1 Bid PPI 59
O=C1OC2(c3ccccc31)c1cc(I)c(O)c(I)c1Oc1c2cc(I)c(O)c1I	BCLXL inh 88, GLD-1 RNA inh 51, MCL1-BIM inh 87 (no result: Bim-Mcl-1, Mcl1 Noxa PPI, Mcl1 Bid PPI)
Cc1ccc2c(CC(=O)OCc3cc(=O)n4c(n3)sc3ccccc34)coc2c1	none
COc1ccc(NC(=O)c2ccc(Cl)c(NC(=O)c3ccncc3)c2)cc1	none
COc1ccc(OCc2nc3ccccc3n2C(C)C)cc1	none
CN(Cc1cc([N+](=O)[O-])ccc1Cl)C(=O)C[n+]1ccccc1	none (no result: Bim-Mcl-1, Mcl1 Noxa PPI, Mcl1 Bid PPI)
Cc1ccc(C2C(C(=O)c3ccco3)=C(O)C(=O)N2c2nnc(C)s2)cc1 (stereo not given)	BCLXL inh 31, GLD-1 RNA inh 34
O=C1CCCCC1Sc1nnc(-c2ccc3c(c2)OCO3)o1 (stereo not given)	none
O=C(N=C1SC2CS(=O)(=O)CC2N1Cc1ccccc1)C1CCCCC1 (stereo not given)	none (no result: Bim-Mcl-1, Mcl1 Noxa PPI, Mcl1 Bid PPI)
COc1cccc(CNC(=O)CCCSc2ccccc2)c1	none (no result: Bim-Mcl-1, Mcl1 Noxa PPI, Mcl1 Bid PPI)
O=C1c2ccccc2C(=O)N1/N=C/c1ccc(O)c(O)c1O	Mcl1 Noxa PPI 100 (no result: BCLXL inh, Bim-Mcl-1, GLD-1 RNA inh, MCL1-BIM inh)
CCOc1ccc(C(=O)NCC(=O)N2CCN(c3ccccc3O)CC2)cc1	none (no result: Bim-Mcl-1, Mcl1 Noxa PPI, Mcl1 Bid PPI)
COc1ccc(-c2ccc(-c3noc(-c4ccccc4)n3)c(OC)n2)cc1	none
Cc1cccc(N=C2NC(=O)/C(=C/C=C/c3ccco3)S2)c1	Mcl1 Noxa PPI 106
COc1ccc2oc(-c3ccc(C)c(NC(=O)CSc4ccc(Cl)cc4)c3)nc2c1	Mcl1 Bid PPI 53.7
COc1ccc(N2C(=O)CC(NC34CC5CC(CC(C5)C3)C4)C2=O)c(OC)c1 (stereo not given)	Mcl1 Bid PPI 57
Oc1ccc(/C=N/Nc2ccnc3cc(Cl)ccc23)c(O)c1	Mcl1 Noxa PPI 88, Mcl1 Bid PPI 57 (no result: Bim-Mcl-1)
COc1cc(S(=O)(=O)N2CCCN(C)CC2)ccc1NC(C)=O	none (no result: Bim-Mcl-1, Mcl1 Noxa PPI, Mcl1 Bid PPI)
COc1ccc(NC(=O)COC(=O)CCC2CCCCC2)cc1	none (no result: BCLXL inh, Bim-Mcl-1, Mcl1 Noxa PPI, Mcl1 Bid PPI, MCL1-BIM inh)
O=C(NCc1cccnc1)/C(=C/c1ccc(-c2cccc(Cl)c2)o1)S(=O)(=O)c1ccccc1	Mcl1 Bid PPI 57
O=C1c2ccccc2C(=O)N1CC#CCN1CCN(C(c2ccccc2)c2ccccc2)CC1	Mcl1 Bid PPI 62
Cc1ccccc1N1C(=O)C(Cc2ccc(F)cc2)S/C1=C(\C#N)C(N)=O (stereo not given)	none (no result: Bim-Mcl-1)
NC1=NC(=O)/C(=C/c2cn(CCC(=O)O)nc2-c2ccc(Cl)cc2)S1	Mcl1 Noxa PPI 72
COc1cc(/C=C(/C#N)c2nc3ccccc3c(=O)[nH]2)ccc1O	Mcl1 Bid PPI 70.4
O=C1NN(c2ccc(Cl)cc2)C(=O)/C1=C\c1ccc(-c2cccc(C(=O)O)c2)o1	Mcl1 Noxa PPI 81 (no result: BCLXL inh, GLD-1 RNA inh, MCL1-BIM inh)
NCC12CC3CC(C1)CC(c1ccc(Cl)cc1)(C3)C2	none
